Source: PubChem BioAssay
KCNQ2 inh: rat KCNQ2 potassium channel inhibitors, primary screen, cell-based, CHO-K1, FluxOR thallium flux, B-score | B-score at 10 µM | 310,000 tested, 1.1% active | AID 2156, 2009 | 20 min; hits give low values | Potassium voltage-gated channel subfamily KQT member 2 (Rattus norvegicus), O88943;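 active means fluorescence ratio B-score at most minus 3 library SDs, with starting brightness B-score within 2 library SDs, cut at about -5.5 in these data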
Target sequence (O88943 whole entry, looked up): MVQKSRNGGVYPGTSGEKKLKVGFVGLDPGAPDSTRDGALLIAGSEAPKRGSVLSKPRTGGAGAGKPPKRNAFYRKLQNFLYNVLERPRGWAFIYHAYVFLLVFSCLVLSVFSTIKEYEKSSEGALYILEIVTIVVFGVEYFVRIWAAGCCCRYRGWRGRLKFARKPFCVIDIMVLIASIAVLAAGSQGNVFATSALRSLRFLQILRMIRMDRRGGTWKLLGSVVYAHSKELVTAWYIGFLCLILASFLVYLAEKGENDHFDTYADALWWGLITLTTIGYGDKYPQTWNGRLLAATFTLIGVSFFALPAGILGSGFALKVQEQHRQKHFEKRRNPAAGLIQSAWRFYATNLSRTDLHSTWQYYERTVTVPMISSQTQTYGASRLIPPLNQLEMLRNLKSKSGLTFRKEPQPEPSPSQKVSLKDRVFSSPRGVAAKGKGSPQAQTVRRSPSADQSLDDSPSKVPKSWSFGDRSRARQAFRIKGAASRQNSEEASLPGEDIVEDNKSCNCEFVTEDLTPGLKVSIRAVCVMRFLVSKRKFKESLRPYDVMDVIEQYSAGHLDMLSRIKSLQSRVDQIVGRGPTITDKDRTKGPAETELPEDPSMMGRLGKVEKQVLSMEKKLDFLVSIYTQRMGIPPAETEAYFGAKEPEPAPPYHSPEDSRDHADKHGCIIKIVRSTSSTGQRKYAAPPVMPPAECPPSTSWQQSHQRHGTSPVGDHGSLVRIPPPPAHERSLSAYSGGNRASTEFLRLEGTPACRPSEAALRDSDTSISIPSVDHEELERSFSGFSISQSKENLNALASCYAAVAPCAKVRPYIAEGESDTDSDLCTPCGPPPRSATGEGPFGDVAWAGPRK
KCNQ2 pot: potentiators of rat KCNQ2 potassium channel; Potassium voltage-gated channel subfamily KQT member 2 (Rattus norvegicus), O88943; CHO-K1 KCNQ2, FluxOR thallium flux fluorescence; hits give high values; B-score at 10 µM; 310,000 tested, 0.54% active;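 active means fluorescence ratio B-score at least 3 SD of library B-scores, with initial fluorescence B-score within 3 of them, cut at about 5.3 in these data; same plate scores as AID 2156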;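 further: B-score of peak minus minimum over baseline fluorescence ratio after K+ and Tl+ stimulus; positive B-score means potentiation of KCNQ2 with more thallium influx and brighter signal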
Kir21 conf inh: mouse Kir2.1 channel blockers, retest, confirmation, cell-based, FluxOR thallium flux, duplicate | Kir2.1-expressing cells, FluxOR thallium flux fluorescence; hits give low values | 2,300 tested, 41% active | Tl flux remaining, % of negative control (hits give low values), % at 10 µM | shares compounds with KCNQ2 pot;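 active means Primary-screen hit whose thallium flux fell at least 3 control SD below untreated wells in both duplicates, with normal baseline fluorescence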
HEK293 ctr: alters thallium flux in parental HEK293 cells, Kir2.1 counter-screen; shares compounds with KCNQ2 pot; FluxOR thallium flux fluorescence; 0% = unstimulated blank wells; FluxOR signal as % of negative control (100 = no effect), % at 10 µM; 2,300 tested, 19% active; AID 2105;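 active means dye signal at least 3 control SD above or below untreated wells in both duplicates, raw fluorescence within 3, either direction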;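 further: percent is based on the flux ratio of peak minus minimum fluorescence over baseline F0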
CHO-K1 Tl ctr: nonspecific thallium flux increase in parental CHO-K1, confirmation, counter-screen for KCNQ2 potentiator project, cell-based, FluxOR thallium flux, duplicate. 1,200 tested, 43% active. parental CHO-K1 cells, FluxOR thallium flux fluorescence; zero = vehicle mean+3SD, 100% = vehicle-minus-blank window. shares compounds with KCNQ2 pot. activity increase over 3SD of controls, % at 10 µM;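 active means signal rise of at least 3 SD above the untreated control mean, in both duplicate wells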;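 further: counter screen of KCNQ2 potentiator hits so any rise reflects channel-independent effects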
KCNQ1 pot spec: human KCNQ1 channel potentiation off-target, confirmation, selectivity assay for KCNQ2 potentiator project, cell-based, CHO, FluxOR thallium flux; shares compounds with KCNQ2 pot; CHO KCNQ1 stable, FluxOR thallium flux fluorescence; beyond 3SD, as % of vehicle-control signal; activation over 3SD threshold, % at 10 µM; 1,200 tested, 28% active; AID 2283, 2010;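 active means fluorescence ratio rise of at least 3 SD of vehicle wells above their mean, in both replicate wells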
KCNQ2 pot confirm: rat KCNQ2 channel potentiators, confirmation, cell-based, CHO, FluxOR thallium flux, duplicate; potentiation, less the hit threshold, % at 10 µM; 1,200 tested, 68% active; CHO-KCNQ2 cells, FluxOR thallium flux fluorescence; shares compounds with KCNQ2 pot;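 active means fluorescence ratio rising 3 SD or more over the vehicle control mean in both replicates, plus primary screen hit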;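 further: peak minus minimum thallium fluorescence divided by baseline after K/Tl stimulus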
Kir2-1 sel: mouse Kir2.1 channel activation off-target, confirmation, selectivity assay for KCNQ2 potentiator project, cell-based, HEK293, FluxOR thallium flux. shares compounds with KCNQ2 pot. HEK293 Kir2.1, FluxOR thallium flux fluorescence. activity over 3SD threshold, % at 10 µM. 1,200 tested, 2% active;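 active means fluorescence ratio rise of at least 3 SD above the vehicle-control mean, seen in both replicates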
KCNQ2 W236L MoA: potentiators of retigabine-insensitive KCNQ2 W236L, mechanism study for KCNQ2 potentiator project, cell-based, rat KCNQ2 W236L, CHO, automated patch clamp; shares compounds with KCNQ2 pot; automated patch clamp current; current increase over 3SD of negative controls (%), hits give high values, % at 25 µM; 940 tested, 10% active; AID 2558, 2010;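 active means current increase at least 3 SD of the untreated controls above them in both duplicate recordings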
Hits are given with their value. An excerpt weighted towards active compounds, which were near 1.6% of everything screened.

How did CN1CCN(CC(=O)N2c3ccccc3C(C)(c3ccccc3)CC2(C)C)CC1 (centres undefined) do in these assays?
KCNQ2 inh: inactive; Kir21 conf inh: 58%; HEK293 ctr: inactive

What do the screens show for `O=C(Oc1ccc(C(=S)N2CCOCC2)cc1)c1ccccc1[N+](=O)[O-]`?
KCNQ2 inh: inactive

Results for O=C(Nc1cccc(-c2cccc(F)c2)c1)C1CCN(C2CCOCC2)CC1 ?
KCNQ2 inh: inactive

How did CC1CCCN(C(=O)c2ccc([N+](=O)[O-])o2)C1 (centres undefined) do in these assays?
KCNQ2 inh: inactive

What do the screens show for `CCC(Sc1nc2ccncc2[nH]1)C(=O)Nc1cc(Cl)ccc1C` (centres undefined)?
KCNQ2 inh: inactive

How did CCN1C(=O)c2ccccc2S(=O)(=O)c2ccc(C(=O)NCCOC)cc21 do in these assays?
KCNQ2 inh: inactive; KCNQ2 pot: inactive

How did Cc1cc(=O)[nH]c2ccc(S(=O)(=O)NC3CCCCC3)cc12 do in these assays?
KCNQ2 inh: inactive; KCNQ2 pot: inactive

Results for Cc1noc(C)c1CSCC(=O)Nc1cc(S(=O)(=O)N2CCOCC2)ccc1OC(C)C ?
KCNQ2 inh: inactive

Results for COc1ccc(C(CCNC(C)c2ccccc2)C(C)C)cc1 (centres undefined) ?
KCNQ2 inh: inactive; KCNQ2 pot: inactive; Kir21 conf inh: 47.5%; HEK293 ctr: inactive

How did N#CC(c1cccc(C(F)(F)F)c1)(c1ncc(C(F)(F)F)cc1Cl)N1CCOCC1 (centres undefined) do in these assays?
KCNQ2 inh: inactive

How did COc1cc(/C=C2/SC(=S)NC2=O)ccc1OS(=O)(=O)c1ccc(C)cc1 do in these assays?
KCNQ2 inh: inactive; KCNQ2 pot: 40; Kir21 conf inh: inactive; HEK293 ctr: inactive; CHO-K1 Tl ctr: 0.8; KCNQ1 pot spec: inactive; KCNQ2 pot confirm: inactive; Kir2-1 sel: inactive; KCNQ2 W236L MoA: inactive

How did Cc1nn(-c2cccc(C(F)(F)F)c2)c(Cl)c1/C=N/Nc1cccc(C(=O)O)c1 do in these assays?
KCNQ2 inh: inactive; KCNQ2 pot: 9.87; Kir21 conf inh: inactive; HEK293 ctr: inactive; CHO-K1 Tl ctr: inactive; KCNQ1 pot spec: 29.9; KCNQ2 pot confirm: 98.5; Kir2-1 sel: inactive; KCNQ2 W236L MoA: 16.6%

What do the screens show for `COc1ccc2c(c1)CC(N1CCN(C)CC1)c1cc(OC)ccc1S2` (centres undefined)?
KCNQ2 inh: inactive

Results for OC1(c2ccc(F)cc2)CCN(Cc2nnnn2Cc2cccs2)CC1 ?
KCNQ2 inh: inactive; KCNQ2 pot: inactive

What do the screens show for `CC(C)CNC(=O)COC(=O)c1ccc2c(c1)C(=O)N(Cc1ccco1)C2=O`?
KCNQ2 inh: inactive; KCNQ2 pot: inactive

How did COc1ccc(/C=N/Nc2nc(C)cc(-c3ccccc3)n2)c(OC)c1 do in these assays?
KCNQ2 inh: inactive; KCNQ2 pot: inactive

How did Cc1cccc(C)c1NC(=O)C1CCCN1C(=O)Nc1cccc(F)c1 (centres undefined) do in these assays?
KCNQ2 inh: inactive

How did CC(=O)Oc1cccc(Nc2ncnc3ccccc23)c1 do in these assays?
KCNQ2 inh: inactive

How did COc1ccc(/C=C2\SC(=S)NC2=O)cc1OS(=O)(=O)c1ccc(NC(C)=O)cc1 do in these assays?
KCNQ2 inh: inactive

How did O=S(=O)(NCc1ccc2c(c1)OCO2)c1cccc2cccnc12 do in these assays?
KCNQ2 inh: inactive; KCNQ2 pot: 13; CHO-K1 Tl ctr: 5.4; KCNQ1 pot spec: inactive; KCNQ2 pot confirm: inactive; Kir2-1 sel: inactive

What do the screens show for `CC1CCc2nc(NC(=O)Nc3ccc4c(c3)OCO4)sc2C1` (centres undefined)?
KCNQ2 inh: inactive; KCNQ2 pot: inactive

How did O=C(NC1CCCc2ccccc21)C1CCN(C(=O)c2sccc2-n2cccc2)CC1 (centres undefined) do in these assays?
KCNQ2 inh: inactive

How did CCOC(=O)c1c(-c2ccccc2)oc2ccc(O)c(CN3CCCC3)c12 do in these assays?
KCNQ2 inh: inactive; Kir21 conf inh: 26%; HEK293 ctr: inactive

Results for CCn1c(Sc2ccc(N)cc2Cl)nc2ccccc21 ?
KCNQ2 inh: inactive; Kir21 conf inh: 76%; HEK293 ctr: inactive

What do the screens show for `CN(CCCNC(=O)CCc1cn(C)c2ccccc12)C1CCCCC1`?
KCNQ2 inh: inactive; KCNQ2 pot: inactive

Results for COc1ccc(-c2[nH]ncc2CN(CCO)CC23CC4CC(CC(C4)C2)C3)c(OC)c1 ?
KCNQ2 inh: inactive

How did Fc1ccc(C2CCNCC2COc2ccc3c(c2)OCO3)cc1 (centres undefined) do in these assays?
KCNQ2 inh: -6.2; KCNQ2 pot: inactive; Kir21 conf inh: 48%; HEK293 ctr: inactive

What do the screens show for `Cc1[nH]c2ccccc2c1C(=O)C(=O)N1CCCc2ccccc21`?
KCNQ2 inh: inactive

What do the screens show for `Cc1ccccc1-c1cc(C(=O)N2CCCC2)c2ccccc2n1`?
KCNQ2 inh: inactive; KCNQ2 pot: inactive

Results for O=C(NCCN1C(=O)S/C(=C\c2cccs2)C1=O)c1ccc(=O)[nH]c1 ?
KCNQ2 inh: inactive; KCNQ2 pot: inactive

How did Cn1cc(CCC(=O)NCCCc2ccccc2)c2ccccc21 do in these assays?
KCNQ2 inh: inactive

Results for Cc1cc[n+]2cc(-c3cccc([N+](=O)[O-])c3)c(-c3cccc([N+](=O)[O-])c3)cc2c1 ?
KCNQ2 inh: inactive; KCNQ2 pot: inactive

Results for CCN(CC)CCCN(C(=O)c1ccco1)c1nc(-c2ccc(Cl)cc2)cs1 ?
KCNQ2 inh: inactive; Kir21 conf inh: 51%; HEK293 ctr: inactive

What do the screens show for `Cc1sc2nc3ccc(NCc4ccco4)nn3c(=O)c2c1C`?
KCNQ2 inh: inactive; KCNQ2 pot: 6.7; Kir21 conf inh: inactive; HEK293 ctr: inactive; CHO-K1 Tl ctr: 46; KCNQ1 pot spec: inactive; KCNQ2 pot confirm: inactive; Kir2-1 sel: inactive

How did CCN(CC)S(=O)(=O)c1ccc(NC(=O)C2c3ccccc3Oc3ccccc32)cc1 do in these assays?
KCNQ2 inh: inactive
